The values below come from PubChem BioAssay (NCI).

“And” between values parts separate entries of the source, which are not always exact repeats. Equal values may be shown once. About 83,000 compounds went through this panel and 20% of them were active in at least one assay; those are over-represented in the sample as a whole.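 Treatment: one concentration, 48 hours, 96-well format. Scoring: percent growth, with anything below 10 considered active.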 The source made the active and inactive calls.

For the test, the system named is MDA-MB-468 breast. The test is described as follows: NCI-60 one-dose screen, 48 h (100 = growth as untreated, 0 = no growth, -100 = all killed). To be noted: 10 µM unless noted.
On to `O=C(Nc1ccc(Cl)c(C(F)(F)F)c1)Nc1ccc2oc(=O)ccc2c1`, for which the growth was 24.8% (inactive). To `O=C(Nc1ccccc1)Nc1ccc(C(=O)/C=C/c2ccc(N3CCCC3)cc2)cc1` belongs 17.3% (inactive). Then `Nc1nc(-c2cccc([N+](=O)[O-])c2)c(N=Nc2ccccc2)s1`, with 11.5% (inactive); and `OB(O)c1ccccc1`, with 110% (inactive); and `Nc1ncnc2c1ncn2C1OC(CO)C(O)C1O` (stereo unspecified), with 116% (inactive) and -13.3% (active). For `Fc1ccc(NCc2nnc(-c3ccc(Cl)cc3)o2)cc1`, the growth was 56.9% (inactive). Regarding `C=C1C(=O)O[C@H]2[C@H]1CC/C(COC(=O)c1cn(C)c3ccccc13)=C\CC[C@@]1(C)O[C@@H]21`, the growth was -66.4% (active). To `CC(=O)c1ccc2c(ccc3ccccc32)c1` belongs 95.5% (inactive). Then `C[C@@H](C[C@H](CC1CC1)c1ccccc1)c1ccc2ccccc2c1`, with 101% (inactive). On to `Cc1ccc(OCCn2c(C)nn(-c3ccc(Cl)cc3)c2=O)cc1`, for which the growth is 124% (inactive). Then `O=C(CI)Nc1ccc(O)c2ccccc12`, with -71.7% (active); and `C=COC(=O)C(C)(C)C`, with 106% (inactive). Consider `Cn1ccnc1C(=O)/C=C/c1ccc(CNC(=O)c2ccc(S(F)(F)(F)(F)F)cc2)cc1`, for which the growth was 23.3% (inactive). Then `CCN1CC(=O)N(/N=C2\C(=O)Nc3ccccc32)C1=S`, with 73.1% (inactive). To `O=C(N/N=C\c1ccc(Cl)cc1)C(=O)N/N=C\c1ccc(Cl)cc1` belongs 124% (inactive); to `c1ccc(-c2cn3c(ccc4ccccc43)n2)cc1`, 30.6% (inactive).
